Bioassay records from PubChem BioAssay.
Shown are actives, neighbours in structure and some others; about 21% of the full set was active somewhere.
RORg inh = inhibitors of mouse ROR gamma transcriptional activity | 5.4% of 310,000 active | Drosophila S2 Gal4-RORgamma UAS-luciferase reporter, 20 h | Potency, µM (titrated, usually from 53.6 µM), usual class: inhibitors | AID 2551; note: nearly all actives have a fitted effect of over 60% in size
Target sequence (P51450 whole entry, looked up, the tested form may be a part): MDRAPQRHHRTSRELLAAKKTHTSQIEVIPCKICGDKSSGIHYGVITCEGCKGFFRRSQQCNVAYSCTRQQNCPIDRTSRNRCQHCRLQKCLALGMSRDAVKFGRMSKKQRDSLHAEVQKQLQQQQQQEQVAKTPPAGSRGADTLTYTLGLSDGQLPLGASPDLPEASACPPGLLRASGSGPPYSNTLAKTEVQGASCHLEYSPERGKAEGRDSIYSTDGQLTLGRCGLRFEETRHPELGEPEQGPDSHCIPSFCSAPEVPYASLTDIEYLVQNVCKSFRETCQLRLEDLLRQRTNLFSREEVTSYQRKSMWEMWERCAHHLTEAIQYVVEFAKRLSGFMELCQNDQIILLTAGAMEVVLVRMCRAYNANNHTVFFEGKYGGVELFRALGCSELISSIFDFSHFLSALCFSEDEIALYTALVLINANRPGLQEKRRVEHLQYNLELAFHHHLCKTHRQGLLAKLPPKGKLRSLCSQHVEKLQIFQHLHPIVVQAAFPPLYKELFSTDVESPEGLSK
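Read-out: Photinus luciferase luminescence; inhibitors lower reporter signal. Insect Schneider cells with Gal4-ROR gamma fusion under metallothionein promoter, UAS reporter; 700 uM final copper sulfate induction, 20 hr, ambient temperature.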
Gal4-VP16 FLuc = inhibits Gal4-VP16 luciferase reporter, ROR gamma counter-screen; 3.5% of 310,000 active; Drosophila S2 Gal4-VP16 UAS-luciferase, luminescence, 20 h; Potency, µM (titrated, usually from 53.6 µM), actives largely listed as inhibitors;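 note: Gal4-VP16 expression switched on by copper sulfate through the metallothionein promoter; nearly all actives have a fitted effect of over 50% in size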
TDP1 cell noCPT = qHTS for Inhibitors of human tyrosyl-DNA phosphodiesterase 1 (TDP1): qHTS in cells in absence of CPT. DT40 Tdp1-/- hTDP1 cells, no CPT, ATP luminescence, 48 h. Potency, µM (top dose mostly 46.2 µM), most hits filed as inhibitors. 15% of 420,000 active. AID 686978, 2013; note: nearly all actives have a fitted effect of over 55% in size
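Chicken DT40 Tdp1-/- cells complemented with human TDP1, screened without camptothecin (DMSO vehicle only), 400 cells/well. Compounds pin-transferred, cells incubated at 37 °C for at least 48 hr. Growth read as ATP-dependent luminescence (CellTiter-Glo, 30 min at RT).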
ELG1 repair inh = inhibitors of ELG1-dependent DNA repair in HEK293T cells | HEK293T ELG1-luciferase reporter, luminescence, 16 h; DNA damage induced by 5-fluorouridine | Potency, µM (doses to about 46.1 µM), actives largely listed as inhibitors | 2.3% of 330,000 active | AID 504467; note: nearly all actives have a fitted effect of over 55% in size
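Step one: seed 2,000 cells per well. Step two: pin-transfer compound or DMSO alongside 5-fluorouridine. Step three: incubate 16 hr, 37 °C, 5% CO2. Step four: add ONE-Glo, wait 30 min, read luminescence.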
TDP1 cell CPT = growth inhibition of DT40 Tdp1-/-;hTDP1 cells with camptothecin (screen for TDP1 inhibitors) | chicken DT40 Tdp1-/-;hTDP1 cells + 20 nM CPT, ATP luminescence, 48 h | Potency, µM (titrated, usually from 46.2 µM), actives largely listed as inhibitors | 12% of 420,000 active; note: nearly all actives have a fitted effect of over 55% in size
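Chicken DT40 Tdp1-/- cells complemented with human TDP1, 400 cells/well, exposed to compounds plus 20 nM camptothecin for at least 48 h at 37 C; viability read as ATP content by CellTiter-Glo luminescence.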
IL1B secr inh = inhibitors of inflammasome signaling (IL-1 beta secretion); THP-1 LPS/ATP IL-1B secretion, AlphaLISA, 16 h; active compounds read low; activity change, % at 57.5 µM; 4.7% of 360,000 active; in the data active = activity change below about -50%; inconclusive = mostly about -30% to -49%
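THP-1 cells pretreated 1 hr with compounds (up to 57.5 uM final), then stimulated with LPS (250 ng/mL final) plus ATP (1.25 mM final); secreted IL-1B measured by AlphaLISA after 16 hr, decreased signal indicating inhibition.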
Numbers stand for hits; [ ] = dose if it differs, or a comment. Unless noted, calls come from the whole dose curve; as a rule, active = well fitted curve in the direction sought with a large enough effect; inconclusive = small, poorly fitted or top-dose-only effect, or another doubt; inactive = no such curve, though single readings can be large; an effect the other way counts as inactive or inconclusive.

How did COc1cccc(-c2ccc(NC(=O)C3CCCN(CCCn4cccn4)C3)cc2)c1 (stereo unspecified) do in these assays?
RORg inh: inconclusive; Gal4-VP16 FLuc: inconclusive; TDP1 cell noCPT: inconclusive; ELG1 repair inh: inactive; TDP1 cell CPT: inconclusive; IL1B secr inh: inactive

What do the screens show for `O=C(c1[nH]c(C(F)(F)F)nc1-c1ccccc1)N1CCN(c2c(Cl)cncc2Cl)CC1`?
TDP1 cell noCPT: inconclusive; TDP1 cell CPT: inconclusive; IL1B secr inh: inactive

Results for COc1ccc(C(C)(NC(C)=O)c2nc(-c3cccc(C(F)(F)F)c3)cs2)cc1 (stereo unspecified) ?
TDP1 cell noCPT: inconclusive; TDP1 cell CPT: inconclusive; IL1B secr inh: inactive

Results for O=C(CNS(=O)(=O)c1ccc(Cl)cc1)N1CCN(c2ccc(F)cc2)CC1 ?
TDP1 cell noCPT: inconclusive; ELG1 repair inh: 23.1µM; TDP1 cell CPT: inconclusive; IL1B secr inh: inactive

What do the screens show for `Cc1ccc(OCC(O)Cn2c(N3CCCCC3)nc3c2c(=O)[nH]c(=O)n3C)cc1C` (stereo unspecified)?
RORg inh: inconclusive; Gal4-VP16 FLuc: inactive; TDP1 cell noCPT: inconclusive; ELG1 repair inh: inactive; TDP1 cell CPT: inconclusive; IL1B secr inh: inactive

What do the screens show for `CC(C)CNS(=O)(=O)c1ccc(CCC(=O)N2CCN(Cc3ccc4c(c3)OCO4)CC2)cc1`?
RORg inh: inconclusive; Gal4-VP16 FLuc: inactive; TDP1 cell noCPT: 18µM; ELG1 repair inh: 9.2µM; TDP1 cell CPT: 13µM; IL1B secr inh: inconclusive

What do the screens show for `CC(=O)C1=C(c2ccccc2)NC(=S)NC1c1ccc(O)c(O)c1` (stereo unspecified)?
RORg inh: inactive; Gal4-VP16 FLuc: inactive; TDP1 cell noCPT: inactive; ELG1 repair inh: inactive; TDP1 cell CPT: inactive; IL1B secr inh: inactive

Results for NC(=S)n1[nH]c(-c2ccc([N+](=O)[O-])cc2)c(N=Nc2cccc(Cl)c2)c1=O ?
RORg inh: 0.398µM; Gal4-VP16 FLuc: 7.08µM; TDP1 cell noCPT: 6.51µM; ELG1 repair inh: 3.66µM; TDP1 cell CPT: 8.2µM; IL1B secr inh: inconclusive

Results for CCOC(=O)C1CCN(c2c(NC3CCCc4ccccc43)c(=O)c2=O)CC1 (stereo unspecified) ?
RORg inh: inactive; Gal4-VP16 FLuc: inactive; TDP1 cell noCPT: inactive; ELG1 repair inh: inactive; TDP1 cell CPT: inactive; IL1B secr inh: inactive

What do the screens show for `CCCCN1C(=O)CC2CCOC21C` (stereo unspecified)?
TDP1 cell noCPT: inactive; TDP1 cell CPT: inactive; IL1B secr inh: inactive

What do the screens show for `COc1ccc(CCN2C(=O)CC(NC34CC5CC(CC(C5)C3)C4)C2=O)cc1OC` (stereo unspecified)?
RORg inh: inconclusive; Gal4-VP16 FLuc: inactive; TDP1 cell noCPT: 18.4µM; ELG1 repair inh: inconclusive; TDP1 cell CPT: inconclusive; IL1B secr inh: inactive

How did Cc1ccc(C(=O)c2ccccc2C(=O)OCC(=O)NCCc2ccccc2)cc1 do in these assays?
RORg inh: inconclusive; Gal4-VP16 FLuc: inactive; TDP1 cell noCPT: inconclusive; ELG1 repair inh: inconclusive; TDP1 cell CPT: inconclusive; IL1B secr inh: -75

Results for CC1CC1C(=O)Nc1cc(S(=O)(=O)N2CCOCC2)ccc1N1CCCC1 (stereo unspecified) ?
RORg inh: inactive; Gal4-VP16 FLuc: inactive; TDP1 cell noCPT: inactive; ELG1 repair inh: inactive; TDP1 cell CPT: inactive; IL1B secr inh: inactive

What do the screens show for `COC(=O)c1[nH]c2ccc(C)cc2c1NC(=O)CN1CCc2cc(OC)c(OC)cc2C1`?
RORg inh: inconclusive; Gal4-VP16 FLuc: inactive; TDP1 cell noCPT: 23µM; ELG1 repair inh: inconclusive; TDP1 cell CPT: 16µM; IL1B secr inh: inactive

How did O=C(COc1ccccc1)NCc1ccccc1 do in these assays?
RORg inh: inactive; Gal4-VP16 FLuc: inactive; TDP1 cell noCPT: inactive; ELG1 repair inh: inconclusive; TDP1 cell CPT: inactive; IL1B secr inh: inactive

How did O=C(NCCC1=CCCCC1)c1cccc(S(=O)(=O)N2CCCCC2)c1 do in these assays?
TDP1 cell noCPT: 23µM; ELG1 repair inh: inactive; TDP1 cell CPT: inconclusive; IL1B secr inh: inactive

What do the screens show for `COc1ccc(NS(=O)(=O)c2cccc(C(=O)NNC(=O)c3ccccc3OC)c2)cc1`?
TDP1 cell noCPT: inconclusive; ELG1 repair inh: inactive; TDP1 cell CPT: inactive; IL1B secr inh: inactive

Results for COc1cccc(C2CNC3(CCCC(C)C3)c3[nH]c4ccccc4c32)c1OC (stereo unspecified) ?
RORg inh: inactive; Gal4-VP16 FLuc: inactive; TDP1 cell noCPT: 23µM; ELG1 repair inh: inactive; TDP1 cell CPT: inconclusive; IL1B secr inh: inconclusive

What do the screens show for `Cn1c(O)c(N=Nc2nc(-c3ccccc3)cs2)c2ccccc21`?
RORg inh: 1.12µM; Gal4-VP16 FLuc: inconclusive; TDP1 cell noCPT: inconclusive; ELG1 repair inh: inconclusive; TDP1 cell CPT: inconclusive; IL1B secr inh: inactive

How did COc1ccc(NC(=O)c2cc(=O)c3ccc(C)c(C)c3o2)cc1Cl do in these assays?
TDP1 cell noCPT: inconclusive; TDP1 cell CPT: inactive

How did O=C/C(=C\Nc1ccc(S(=O)(=O)CCO)cc1)c1nc2cc(Cl)ccc2o1 do in these assays?
RORg inh: 8.9µM; Gal4-VP16 FLuc: inactive; TDP1 cell noCPT: inactive; ELG1 repair inh: inactive; TDP1 cell CPT: inactive; IL1B secr inh: inactive

What do the screens show for `CC(=O)Oc1ccccc1C1C[C@]2(C)CC(=O)NC2N1C(C)=O` (stereo partly specified)?
RORg inh: inactive; Gal4-VP16 FLuc: inactive; TDP1 cell noCPT: inactive; ELG1 repair inh: inactive; TDP1 cell CPT: inactive; IL1B secr inh: inactive

Results for CCCCN(C(=O)c1ccccc1OCc1ccc(F)cc1)c1c(N)n(CCC)c(=O)[nH]c1=O ?
RORg inh: inactive; Gal4-VP16 FLuc: inconclusive; TDP1 cell noCPT: inconclusive; ELG1 repair inh: inactive; TDP1 cell CPT: 18µM; IL1B secr inh: inactive

What do the screens show for `CCC(C)[C@H]1CNCCN1CC1(c2ccccc2)CC1` (stereo partly specified)?
TDP1 cell noCPT: 18µM; ELG1 repair inh: inactive; TDP1 cell CPT: 21µM; IL1B secr inh: inactive

What do the screens show for `Nc1c(C(=O)Nc2nccs2)sc2nc(-c3cccs3)cc(C(F)(F)F)c12`?
RORg inh: inconclusive; Gal4-VP16 FLuc: 10µM; TDP1 cell noCPT: inconclusive; ELG1 repair inh: inactive; TDP1 cell CPT: inactive; IL1B secr inh: inactive

What do the screens show for `Cc1cc[n+](C)c2ccccc12`?
TDP1 cell noCPT: inactive; TDP1 cell CPT: inactive

How did COc1ccc(-c2cc(C(=O)N3CCN(c4ccccc4F)CC3)c3ccccc3n2)c(OC)c1 do in these assays?
TDP1 cell noCPT: 18µM; ELG1 repair inh: 5.8µM; TDP1 cell CPT: inconclusive; IL1B secr inh: inactive
